From the supplement of paper PMC6897291
Where a name gives a salt, the structure may show the parent alone.

Legend:
RIVA [1] = assay: growth inhibition by drug plus 177Lu-lilotomab satetraxetan (1 - RLU/untreated control) (fraction); higher = stronger inhibition; conditions: 177Lu-lilotomab satetraxetan 0.5 ug/ml
Outline: (§1)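 RIVA or U-2932 cells, untreated or pretreated 18 h with a radiolabelled anti-CD37 antibody conjugate (~600 MBq/mg; 0.5 µg/ml RIVA, 1 µg/ml U-2932), were washed and seeded at 3,000 cells/well on plates pre-printed with the Selleck Cambridge Cancer Compound library. Doses were 10/100 nM (RIVA) or 10/1,000 nM (U-2932). RealTime-Glo luminescence was read daily from day 3 after 1 h at 37°C. Growth inhibition is 1 − RLU/mean of 48 untreated no-drug wells per plate.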

U-2932 [2] = assay: growth inhibition by drug alone (1 - RLU/untreated control) (fraction); higher = stronger inhibition; conditions: 177Lu-lilotomab satetraxetan 0 ug/ml
Outline: as §1

RIVA [3] = assay: as above; conditions: 177Lu-lilotomab satetraxetan 0 ug/ml
Outline: as §1

U-2932 [4] = assay: growth inhibition by drug plus 177Lu-lilotomab satetraxetan (1 - RLU/untreated control) (fraction); higher = stronger inhibition; conditions: 177Lu-lilotomab satetraxetan 1 ug/ml
Outline: as §1

| Structure (SMILES) | growth inhibition by drug plus 177Lu-lilotomab satetraxetan (RIVA [1]; 100 nM, time (day): 5) | growth inhibition by drug plus 177Lu-lilotomab satetraxetan (RIVA [1]; 100 nM, time (day): 6) | growth inhibition by drug alone (U-2932 [2]; 10 nM, time (day): 3) | growth inhibition by drug alone (U-2932 [2]; 10 nM, time (day): 4) | growth inhibition by drug alone (U-2932 [2]; 10 nM, time (day): 5) | growth inhibition by drug alone (U-2932 [2]; 10 nM, time (day): 6) | growth inhibition by drug alone (U-2932 [2]; 1000 nM, time (day): 3) | growth inhibition by drug alone (U-2932 [2]; 1000 nM, time (day): 4) | growth inhibition by drug alone (U-2932 [2]; 1000 nM, time (day): 5) | growth inhibition by drug alone (U-2932 [2]; 1000 nM, time (day): 6) | growth inhibition by drug alone (RIVA [3]; 10 nM, time (day): 3) | growth inhibition by drug alone (RIVA [3]; 10 nM, time (day): 4) | growth inhibition by drug alone (RIVA [3]; 10 nM, time (day): 5) | growth inhibition by drug alone (RIVA [3]; 10 nM, time (day): 6) | growth inhibition by drug alone (RIVA [3]; 100 nM, time (day): 3) | growth inhibition by drug alone (RIVA [3]; 100 nM, time (day): 4) | growth inhibition by drug alone (RIVA [3]; 100 nM, time (day): 5) | growth inhibition by drug alone (RIVA [3]; 100 nM, time (day): 6) | growth inhibition by drug plus 177Lu-lilotomab satetraxetan (U-2932 [4]; 10 nM, time (day): 3) | growth inhibition by drug plus 177Lu-lilotomab satetraxetan (U-2932 [4]; 10 nM, time (day): 4) | growth inhibition by drug plus 177Lu-lilotomab satetraxetan (U-2932 [4]; 10 nM, time (day): 5) | growth inhibition by drug plus 177Lu-lilotomab satetraxetan (U-2932 [4]; 10 nM, time (day): 6) | growth inhibition by drug plus 177Lu-lilotomab satetraxetan (U-2932 [4]; 1000 nM, time (day): 3) | growth inhibition by drug plus 177Lu-lilotomab satetraxetan (U-2932 [4]; 1000 nM, time (day): 4) | growth inhibition by drug plus 177Lu-lilotomab satetraxetan (U-2932 [4]; 1000 nM, time (day): 5) | growth inhibition by drug plus 177Lu-lilotomab satetraxetan (U-2932 [4]; 1000 nM, time (day): 6) | growth inhibition by drug plus 177Lu-lilotomab satetraxetan (RIVA [1]; 10 nM, time (day): 3) | growth inhibition by drug plus 177Lu-lilotomab satetraxetan (RIVA [1]; 10 nM, time (day): 4) | growth inhibition by drug plus 177Lu-lilotomab satetraxetan (RIVA [1]; 10 nM, time (day): 5) | growth inhibition by drug plus 177Lu-lilotomab satetraxetan (RIVA [1]; 10 nM, time (day): 6) | growth inhibition by drug plus 177Lu-lilotomab satetraxetan (RIVA [1]; 100 nM, time (day): 3) | growth inhibition by drug plus 177Lu-lilotomab satetraxetan (RIVA [1]; 100 nM, time (day): 4) |
| --- | --- | --- | --- | --- | --- | --- | --- | --- | --- | --- | --- | --- | --- | --- | --- | --- | --- | --- | --- | --- | --- | --- | --- | --- | --- | --- | --- | --- | --- | --- | --- | --- |
| COc1cc(Nc2c(C#N)cnc3cc(OCCCN4CCN(C)CC4)c(OC)cc23)c(Cl)cc1Cl [Bosutinib (SKI-606)] | 0.378 | 0.403 | – | – | – | – | – | – | – | – | – | – | – | – | – | – | – | – | – | – | – | – | – | – | – | – | – | – | – | – | – | – |
| CCNC(=O)c1noc(-c2cc(C(C)C)c(O)cc2O)c1-c1ccc(CN2CCOCC2)cc1 | 0.988 | 0.988 | 0.0556 | 0.0532 | -0.00948 | 0.11 | 0.942 | 0.972 | 0.981 | 0.982 | 0.0724 | -0.0275 | -0.068 | -0.156 | 0.971 | 0.977 | 0.978 | 0.975 | 0.117 | 0.0968 | 0.0861 | 0.245 | 0.936 | 0.973 | 0.981 | 0.984 | 0.398 | 0.414 | 0.469 | 0.516 | 0.982 | 0.988 |
| CNNCc1ccc(C(=O)NC(C)C)cc1 [Procarbazine hydrochloride (Matulane)] | 0.563 | 0.554 | 0.123 | 0.0702 | -0.0853 | -0.113 | 0.0616 | 0.0673 | 0.00725 | -0.144 | 0.0732 | 0.0412 | 0.0155 | -0.0516 | -0.184 | -0.167 | -0.142 | -0.189 | 0.0466 | 0.103 | 0.15 | 0.195 | 0.0453 | 0.108 | 0.126 | 0.177 | 0.542 | 0.584 | 0.596 | 0.607 | 0.494 | 0.553 |
| COC(=O)C1=C(C)NC(C)=C(C(=O)OCCCN2CCC(c3ccccc3)(c3ccccc3)CC2)[C@H]1c1cccc([N+](=O)[O-])c1 [S-(+)-Niguldipine hydrochloride] | 0.566 | 0.562 | 0.0443 | 0.0164 | -0.0556 | -0.116 | 0.105 | 0.109 | 0.032 | 0.0169 | 0.00175 | -0.0387 | -0.0555 | -0.128 | -0.336 | -0.283 | -0.288 | -0.329 | -0.0121 | 0.0306 | 0.0867 | 0.111 | 0.113 | 0.151 | 0.317 | 0.268 | 0.569 | 0.592 | 0.608 | 0.623 | 0.527 | 0.552 |
| COc1ncc(-c2ccc3nccc(-c4ccnnc4)c3c2)cc1NS(=O)(=O)c1ccc(F)cc1F | 0.97 | 0.975 | 0.726 | 0.786 | 0.81 | 0.821 | 0.87 | 0.935 | 0.961 | 0.972 | 0.856 | 0.892 | 0.918 | 0.933 | 0.898 | 0.925 | 0.943 | 0.953 | 0.744 | 0.769 | 0.769 | 0.768 | 0.908 | 0.958 | 0.976 | 0.982 | 0.897 | 0.937 | 0.952 | 0.961 | 0.937 | 0.963 |
| C[C@H](NC(=O)Cc1cc(F)cc(F)c1)C(=O)N[C@@H]1C(=O)N(C)c2ccccc2-c2ccccc21 | 0.412 | 0.389 | -0.0485 | -0.0319 | -0.0413 | 0.0451 | -0.0641 | -0.0187 | -0.0724 | -0.157 | -0.258 | -0.261 | -0.314 | -0.599 | -0.307 | -0.355 | -0.331 | -0.429 | -0.062 | -0.041 | -0.0625 | -0.0177 | -0.026 | 0.0466 | 0.00781 | -0.0375 | 0.291 | 0.422 | 0.458 | 0.48 | 0.298 | 0.4 |
| CC[C@H](CO)Nc1nc(NCc2ccccc2)c2ncn(C(C)C)c2n1 [Roscovitine (Seliciclib, CYC202)] | 0.55 | 0.531 | 0.0612 | 0.034 | -0.0433 | -0.134 | -0.0928 | -0.0155 | -0.074 | -0.195 | 0.0751 | 0.0434 | 0.0188 | -0.143 | -0.0194 | -0.0523 | -0.0745 | -0.157 | 0.0443 | 0.0516 | 0.0573 | 0.114 | -0.105 | 0.0161 | -0.0091 | -0.013 | 0.429 | 0.539 | 0.544 | 0.554 | 0.49 | 0.54 |
| OC[C@H]1O[C@@H](n2cnc3c2N=CNC[C@H]3O)C[C@@H]1O [Pentostatin] | 0.5 | 0.513 | 0.1 | 0.0372 | -0.116 | -0.114 | -0.0219 | -0.074 | -0.147 | -0.0984 | 0.0173 | -0.0212 | -0.109 | -0.624 | -0.427 | -0.321 | -0.314 | -0.387 | -0.00817 | 0.056 | 0.0512 | 0.0351 | 0.0728 | 0.0721 | 0.118 | 0.207 | 0.472 | 0.557 | 0.557 | 0.555 | 0.399 | 0.488 |
| O=c1c(O)c(-c2ccc(O)c(O)c2)oc2cc(O)cc(O)c12 [Quercetin (Sophoretin)] | 0.48 | 0.508 | 0.129 | 0.074 | -0.0824 | -0.0972 | 0.0543 | 0.0523 | 0.0143 | -0.101 | -0.0527 | -0.036 | -0.117 | -0.426 | -0.494 | -0.296 | -0.357 | -0.683 | 0.0451 | 0.0897 | 0.166 | 0.21 | 0.0503 | 0.0821 | 0.135 | 0.211 | 0.546 | 0.61 | 0.613 | 0.619 | 0.346 | 0.469 |
| N#Cc1ccc(COC[C@H]2O[C@@H](n3c(NCc4ccc(Cl)c(Cl)c4)nc4c(N)ncnc43)[C@H](O)[C@@H]2O)cc1 | 0.557 | 0.551 | 0.115 | 0.0829 | -0.00792 | -0.0103 | 0.0695 | 0.0449 | -0.0886 | -0.0586 | -0.00484 | -0.0139 | -0.22 | -0.465 | -0.367 | -0.326 | -0.323 | -0.395 | -0.0128 | 0.0586 | 0.0723 | 0.037 | 0.12 | 0.128 | 0.109 | 0.165 | 0.498 | 0.574 | 0.59 | 0.586 | 0.472 | 0.543 |
| CC(C)C[C@H](NC(=O)CNC(=O)c1cc(Cl)ccc1Cl)B1OC(=O)C(CC(=O)O)(CC(=O)O)O1 | 0.698 | 0.645 | 0.0922 | 0.0916 | 0.0981 | -0.0316 | 0.985 | 0.984 | 0.984 | 0.984 | -0.0185 | 0.0392 | -0.0726 | -0.362 | 0.319 | 0.4 | 0.359 | 0.21 | 0.0116 | 0.0804 | 0.149 | 0.155 | 0.984 | 0.985 | 0.986 | 0.988 | 0.542 | 0.596 | 0.606 | 0.609 | 0.64 | 0.701 |
